In all, about 16,000 sequences were measured (“rpm ratio (pull-down/input)”: median about 0.5, highest 2% from about 5.5 on). Many of the other results were omitted from the sample, so the highest values are more common in it than they were.
What follows are sequences tested against T1, MBP-FoxP3dN (Mus musculus, UniProt Q99JB6 188-423) (assay: PD-seq (MBP pull-down with sequencing); 20 mM Tris-HCl pH 7.5, 100 mM NaCl, 1.5 mM MgCl2, 0.4 uM protein, 0.1 uM dsDNA library, 30 min, room temperature, amylose pull-down; high values mean tight binding). Conditions: protein: recombinant; tags: His6-MBP; chain copies: 2; dsDNA, one strand shown.
T1 sequence: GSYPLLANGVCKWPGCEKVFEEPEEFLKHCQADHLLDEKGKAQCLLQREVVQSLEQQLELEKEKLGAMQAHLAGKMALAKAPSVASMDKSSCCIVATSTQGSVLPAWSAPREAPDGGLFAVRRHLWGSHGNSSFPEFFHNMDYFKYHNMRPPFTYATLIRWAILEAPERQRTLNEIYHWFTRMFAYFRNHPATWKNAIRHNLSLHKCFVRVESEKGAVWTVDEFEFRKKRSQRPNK
Outline: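 The N-terminus-lacking fragment of mouse FoxP3 or FoxP1 carried a His6-MBP tag and was expressed in E. coli. At 0.4 µM it was incubated with 0.1 µM Klenow-filled degenerate double-stranded DNA library for 30 min at room temperature in Tris pH 7.5 buffer with NaCl and MgCl2, and complexes were caught on amylose resin, washed three times, released with proteinase K, PCR-barcoded and Illumina-sequenced. Binding is reads-per-million enrichment of pull-down over input with replicates pooled.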

Sequence | binding signal
GATGATTGTTCTCCCAGCTGATGAATTTTTTACCTCGAGTAAACAAATTTTCCTAATCTTTCTGTTCAAGCGCCATCTAC | 0.228 RPM ratio (pull-down/input)
GATGATTGTTCTCCCAGCTGATGAATTGCGGTATTCGAGTAAACAAATTTTCCTAATCTTTCTGTTCAAGCGCCATCTAC | 1.67 RPM ratio (pull-down/input)
GATGATTGTTCTCCCAGCTGATGAATTGTGCTTGTCGAGTAAACAAATTTTCCTAATCTTTCTGTTCAAGCGCCATCTAC | 5.16 RPM ratio (pull-down/input)
GATGATTGTTCTCCCAGCTGATGAATTTTTTACATCGAGTAAACAAATTTTCCTAATCTTTCTGTTCAAGCGCCATCTAC | 0.25 RPM ratio (pull-down/input)
GATGATTGTTCTCCCAGCTGATGAATTTGTCACTTCGAGTAAACAAATTTTCCTAATCTTTCTGTTCAAGCGCCATCTAC | 5.39 RPM ratio (pull-down/input)
GATGATTGTTCTCCCAGCTGATGAATTGGGCATTTCGAGTAAACAAATTTTCCTAATCTTTCTGTTCAAGCGCCATCTAC | 5.5 RPM ratio (pull-down/input)
GATGATTGTTCTCCCAGCTGATGAATTCATTGAATCGAGTAAACAAATTTTCCTAATCTTTCTGTTCAAGCGCCATCTAC | 0.267 RPM ratio (pull-down/input)
GATGATTGTTCTCCCAGCTGATGAATTAGTAGTATCGAGTAAACAAATTTTCCTAATCTTTCTGTTCAAGCGCCATCTAC | 2.45 RPM ratio (pull-down/input)
GATGATTGTTCTCCCAGCTGATGAATTTGGTGGCTCGAGTAAACAAATTTTCCTAATCTTTCTGTTCAAGCGCCATCTAC | 1.09 RPM ratio (pull-down/input)
GATGATTGTTCTCCCAGCTGATGAATTTATGATATCGAGTAAACAAATTTTCCTAATCTTTCTGTTCAAGCGCCATCTAC | 1.11 RPM ratio (pull-down/input)
GATGATTGTTCTCCCAGCTGATGAATTGCGCCATTCGAGTAAACAAATTTTCCTAATCTTTCTGTTCAAGCGCCATCTAC | 6.51 RPM ratio (pull-down/input)
GATGATTGTTCTCCCAGCTGATGAATTAGTTTTTTCGAGTAAACAAATTTTCCTAATCTTTCTGTTCAAGCGCCATCTAC | 3.9 RPM ratio (pull-down/input)
GATGATTGTTCTCCCAGCTGATGAATTATTTTAGTCGAGTAAACAAATTTTCCTAATCTTTCTGTTCAAGCGCCATCTAC | 0.414 RPM ratio (pull-down/input)
GATGATTGTTCTCCCAGCTGATGAATTGGAAGCCTCGAGTAAACAAATTTTCCTAATCTTTCTGTTCAAGCGCCATCTAC | 0.359 RPM ratio (pull-down/input)
GATGATTGTTCTCCCAGCTGATGAATTGAGACACTCGAGTAAACAAATTTTCCTAATCTTTCTGTTCAAGCGCCATCTAC | 1.41 RPM ratio (pull-down/input)
GATGATTGTTCTCCCAGCTGATGAATTGCGACCGTCGAGTAAACAAATTTTCCTAATCTTTCTGTTCAAGCGCCATCTAC | 0.963 RPM ratio (pull-down/input)
GATGATTGTTCTCCCAGCTGATGAATTCCAGTAATCGAGTAAACAAATTTTCCTAATCTTTCTGTTCAAGCGCCATCTAC | 0.477 RPM ratio (pull-down/input)
GATGATTGTTCTCCCAGCTGATGAATTCACGTCATCGAGTAAACAAATTTTCCTAATCTTTCTGTTCAAGCGCCATCTAC | 0.59 RPM ratio (pull-down/input)
GATGATTGTTCTCCCAGCTGATGAATTTCTTGTGTCGAGTAAACAAATTTTCCTAATCTTTCTGTTCAAGCGCCATCTAC | 1.59 RPM ratio (pull-down/input)
GATGATTGTTCTCCCAGCTGATGAATTGAAGCATTCGAGTAAACAAATTTTCCTAATCTTTCTGTTCAAGCGCCATCTAC | 4.38 RPM ratio (pull-down/input)
GATGATTGTTCTCCCAGCTGATGAATTTTATTGATCGAGTAAACAAATTTTCCTAATCTTTCTGTTCAAGCGCCATCTAC | 5.5 RPM ratio (pull-down/input)

Sequence | binding signal
GATGATTGTTCTCCCAGCTGATGAATTGTTATTTTCGAGTAAACAAATTTTCCTAATCTTTCTGTTCAAGCGCCATCTAC | 4.89 RPM ratio (pull-down/input)
GATGATTGTTCTCCCAGCTGATGAATTGTCTTCTTCGAGTAAACAAATTTTCCTAATCTTTCTGTTCAAGCGCCATCTAC | 0.478 RPM ratio (pull-down/input)
GATGATTGTTCTCCCAGCTGATGAATTGGCATTTTCGAGTAAACAAATTTTCCTAATCTTTCTGTTCAAGCGCCATCTAC | 3.38 RPM ratio (pull-down/input)
GATGATTGTTCTCCCAGCTGATGAATTTAGGGTATCGAGTAAACAAATTTTCCTAATCTTTCTGTTCAAGCGCCATCTAC | 1.02 RPM ratio (pull-down/input)
GATGATTGTTCTCCCAGCTGATGAATTTCCGGTATCGAGTAAACAAATTTTCCTAATCTTTCTGTTCAAGCGCCATCTAC | 0.44 RPM ratio (pull-down/input)
GATGATTGTTCTCCCAGCTGATGAATTGCTCTTGTCGAGTAAACAAATTTTCCTAATCTTTCTGTTCAAGCGCCATCTAC | 0.594 RPM ratio (pull-down/input)
GATGATTGTTCTCCCAGCTGATGAATTGGAAGCATCGAGTAAACAAATTTTCCTAATCTTTCTGTTCAAGCGCCATCTAC | 0.654 RPM ratio (pull-down/input)
GATGATTGTTCTCCCAGCTGATGAATTGCCCTCCTCGAGTAAACAAATTTTCCTAATCTTTCTGTTCAAGCGCCATCTAC | 0.471 RPM ratio (pull-down/input)
GATGATTGTTCTCCCAGCTGATGAATTATATTTATCGAGTAAACAAATTTTCCTAATCTTTCTGTTCAAGCGCCATCTAC | 5.59 RPM ratio (pull-down/input)
GATGATTGTTCTCCCAGCTGATGAATTTGTATCTTCGAGTAAACAAATTTTCCTAATCTTTCTGTTCAAGCGCCATCTAC | 5.56 RPM ratio (pull-down/input)
GATGATTGTTCTCCCAGCTGATGAATTTGTTGTGTCGAGTAAACAAATTTTCCTAATCTTTCTGTTCAAGCGCCATCTAC | 8.35 RPM ratio (pull-down/input)
GATGATTGTTCTCCCAGCTGATGAATTGCAATCATCGAGTAAACAAATTTTCCTAATCTTTCTGTTCAAGCGCCATCTAC | 2.79 RPM ratio (pull-down/input)
GATGATTGTTCTCCCAGCTGATGAATTGCCTGCGTCGAGTAAACAAATTTTCCTAATCTTTCTGTTCAAGCGCCATCTAC | 0.937 RPM ratio (pull-down/input)
GATGATTGTTCTCCCAGCTGATGAATTCATGATGTCGAGTAAACAAATTTTCCTAATCTTTCTGTTCAAGCGCCATCTAC | 0.987 RPM ratio (pull-down/input)
GATGATTGTTCTCCCAGCTGATGAATTGGGAGATTCGAGTAAACAAATTTTCCTAATCTTTCTGTTCAAGCGCCATCTAC | 0.372 RPM ratio (pull-down/input)
GATGATTGTTCTCCCAGCTGATGAATTCCTAACTTCGAGTAAACAAATTTTCCTAATCTTTCTGTTCAAGCGCCATCTAC | 0.231 RPM ratio (pull-down/input)
GATGATTGTTCTCCCAGCTGATGAATTTATTTTGTCGAGTAAACAAATTTTCCTAATCTTTCTGTTCAAGCGCCATCTAC | 5.94 RPM ratio (pull-down/input)
GATGATTGTTCTCCCAGCTGATGAATTGGACGACTCGAGTAAACAAATTTTCCTAATCTTTCTGTTCAAGCGCCATCTAC | 0.259 RPM ratio (pull-down/input)
GATGATTGTTCTCCCAGCTGATGAATTGCTGTTTTCGAGTAAACAAATTTTCCTAATCTTTCTGTTCAAGCGCCATCTAC | 2.65 RPM ratio (pull-down/input)
GATGATTGTTCTCCCAGCTGATGAATTGTTCAACTCGAGTAAACAAATTTTCCTAATCTTTCTGTTCAAGCGCCATCTAC | 0.485 RPM ratio (pull-down/input)
GATGATTGTTCTCCCAGCTGATGAATTAAATTTCTCGAGTAAACAAATTTTCCTAATCTTTCTGTTCAAGCGCCATCTAC | 0.664 RPM ratio (pull-down/input)

Sequence | binding signal
GATGATTGTTCTCCCAGCTGATGAATTAACTGTGTCGAGTAAACAAATTTTCCTAATCTTTCTGTTCAAGCGCCATCTAC | 0.556 RPM ratio (pull-down/input)
GATGATTGTTCTCCCAGCTGATGAATTACTTCTATCGAGTAAACAAATTTTCCTAATCTTTCTGTTCAAGCGCCATCTAC | 0.347 RPM ratio (pull-down/input)
GATGATTGTTCTCCCAGCTGATGAATTCTCGCATTCGAGTAAACAAATTTTCCTAATCTTTCTGTTCAAGCGCCATCTAC | 5.82 RPM ratio (pull-down/input)
GATGATTGTTCTCCCAGCTGATGAATTATTGTGTTCGAGTAAACAAATTTTCCTAATCTTTCTGTTCAAGCGCCATCTAC | 2.16 RPM ratio (pull-down/input)
GATGATTGTTCTCCCAGCTGATGAATTCGAACACTCGAGTAAACAAATTTTCCTAATCTTTCTGTTCAAGCGCCATCTAC | 0.457 RPM ratio (pull-down/input)
GATGATTGTTCTCCCAGCTGATGAATTAGCTGTCTCGAGTAAACAAATTTTCCTAATCTTTCTGTTCAAGCGCCATCTAC | 2.44 RPM ratio (pull-down/input)
GATGATTGTTCTCCCAGCTGATGAATTTCTGTCTTCGAGTAAACAAATTTTCCTAATCTTTCTGTTCAAGCGCCATCTAC | 0.368 RPM ratio (pull-down/input)
GATGATTGTTCTCCCAGCTGATGAATTCTGTTAGTCGAGTAAACAAATTTTCCTAATCTTTCTGTTCAAGCGCCATCTAC | 5.31 RPM ratio (pull-down/input)
GATGATTGTTCTCCCAGCTGATGAATTCTGCAATTCGAGTAAACAAATTTTCCTAATCTTTCTGTTCAAGCGCCATCTAC | 4.83 RPM ratio (pull-down/input)
GATGATTGTTCTCCCAGCTGATGAATTTGCTTTATCGAGTAAACAAATTTTCCTAATCTTTCTGTTCAAGCGCCATCTAC | 3.94 RPM ratio (pull-down/input)
GATGATTGTTCTCCCAGCTGATGAATTGTTGTCCTCGAGTAAACAAATTTTCCTAATCTTTCTGTTCAAGCGCCATCTAC | 5.63 RPM ratio (pull-down/input)
GATGATTGTTCTCCCAGCTGATGAATTCACCTTATCGAGTAAACAAATTTTCCTAATCTTTCTGTTCAAGCGCCATCTAC | 0.363 RPM ratio (pull-down/input)
GATGATTGTTCTCCCAGCTGATGAATTCAGCATGTCGAGTAAACAAATTTTCCTAATCTTTCTGTTCAAGCGCCATCTAC | 4.71 RPM ratio (pull-down/input)
GATGATTGTTCTCCCAGCTGATGAATTCAGCATCTCGAGTAAACAAATTTTCCTAATCTTTCTGTTCAAGCGCCATCTAC | 6.49 RPM ratio (pull-down/input)
GATGATTGTTCTCCCAGCTGATGAATTCAGCTGTTCGAGTAAACAAATTTTCCTAATCTTTCTGTTCAAGCGCCATCTAC | 1.19 RPM ratio (pull-down/input)
GATGATTGTTCTCCCAGCTGATGAATTGTCCCGCTCGAGTAAACAAATTTTCCTAATCTTTCTGTTCAAGCGCCATCTAC | 0.272 RPM ratio (pull-down/input)
GATGATTGTTCTCCCAGCTGATGAATTATTTGTTTCGAGTAAACAAATTTTCCTAATCTTTCTGTTCAAGCGCCATCTAC | 4.2 RPM ratio (pull-down/input)
GATGATTGTTCTCCCAGCTGATGAATTAGTTCTCTCGAGTAAACAAATTTTCCTAATCTTTCTGTTCAAGCGCCATCTAC | 0.491 RPM ratio (pull-down/input)
GATGATTGTTCTCCCAGCTGATGAATTGAATTACTCGAGTAAACAAATTTTCCTAATCTTTCTGTTCAAGCGCCATCTAC | 1.28 RPM ratio (pull-down/input)
GATGATTGTTCTCCCAGCTGATGAATTTTGTATGTCGAGTAAACAAATTTTCCTAATCTTTCTGTTCAAGCGCCATCTAC | 6.01 RPM ratio (pull-down/input)
GATGATTGTTCTCCCAGCTGATGAATTTGCAATTTCGAGTAAACAAATTTTCCTAATCTTTCTGTTCAAGCGCCATCTAC | 2.77 RPM ratio (pull-down/input)

— article PMC12820563, “FoxP3 forms a head-to-head dimer in vivo and stabilizes its multimerization on adjacent microsatellites”
